Test results taken from PubChem BioAssay AID585 (National Center for Advancing Translational Sciences (NCATS), 2007).
Screen size: about 71,000 compounds; about 1,300 (1.8%) were called active. This excerpt belongs to a sample that is enriched for actives. A number with no mark means an inactive call. Calls come from the whole dose curve.

molecular target: Beta-lactamase (Escherichia coli (strain K12)) (UniProt P00811); test: Promiscuous and Specific Inhibitors of AmpC Beta-Lactamase (assay without detergent); conditions: AmpC nitrocefin hydrolysis, absorbance 480 nm, no detergent; series mostly up to 28.7 µM; activity change, negative = inhibition: at the top concentration; for activity change, negative = inhibition: % of control where 0% means no effect
Protocol: NIH Molecular Libraries Screening Centers Network [MLSCN]
NIH Chemical Genomics Center [NCGC]
PI Name: Shoichet, Brian K.
This aggregation profiling approach exploits the sensitivity of aggregate formation to detergent. Inhibition of b-lactamase is measured in the presence and absence of 0.01% Triton X-100. See Pubchem assay "Promiscuous and Specific Inhibitors of AmpC Beta-Lactamase (assay with detergent)" for related screen. Compounds that inhibit only in the absence of detergent are considered likely promiscuous aggregators.
A screen of 1,030 compounds was performed in Brian Shoichet's lab in 96-well format. AmpC activity was measured by following the absorbance at 480 nm. Nitrocefin is a chromogenic substrate: while nitrocefin is yellow (lmax 390 nm), the product of its hydrolysis is red (lmax 486 nm, 17,000 M-1). AmpC beta lactamase was provided by Brian Shoichet and Brian Feng, UCSF.
NCGC Assay Protocol Summary:
20 mM phosphate buffer, pH 7.0
Triton X-100: No Detergent screen: 0.0001%, Detergent screen: 0.01%.
Buffer in columns 3 and 4 as negative control (no enzyme).
5.3 nM AmpC in columns 1, 2, 5-48. Titration of UCSF compound 9 control (from 10 mM, then 1:2) pin-transferred to column 2. Column 1 is neutral (100% activity).
Six uL of reagents were dispensed to 1536-well Greiner black clear bottom plates. Compounds and controls (23 nL) were transferred via Kalypsys PinTool. The plates were incubated for 15 min at room temperature, and then 2 uL of 800 uM solution of nitrocefin was added to start the reaction. The plates were immediately transferred to and read every 20 seconds for 4 min on ViewLux (Perkin-Elmer) High-throughput CCD imager using 480 nm absorbance protocol. During dispense, reagent bottles were kept submerged into 4 deg C water bath.
Keywords: NIH Roadmap, MLSCN, MLI, MLSMR, qHTS, NCGC, AmpC Beta-Lactamase, Aggregation.
Potency is the fitted concentration of half-maximal effect.

Sequence of Beta-lactamase (Escherichia coli (strain K12)) (P00811 whole entry, looked up): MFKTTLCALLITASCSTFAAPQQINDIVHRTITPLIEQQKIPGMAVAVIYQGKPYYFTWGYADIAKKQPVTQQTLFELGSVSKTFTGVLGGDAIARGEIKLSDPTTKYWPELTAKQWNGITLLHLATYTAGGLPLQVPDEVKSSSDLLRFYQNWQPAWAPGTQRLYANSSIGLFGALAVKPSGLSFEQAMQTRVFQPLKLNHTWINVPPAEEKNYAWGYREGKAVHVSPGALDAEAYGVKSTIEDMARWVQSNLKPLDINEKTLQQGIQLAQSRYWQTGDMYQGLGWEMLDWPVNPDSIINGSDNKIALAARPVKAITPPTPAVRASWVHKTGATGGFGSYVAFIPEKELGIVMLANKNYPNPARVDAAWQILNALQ

Row | Structure (SMILES) | activity change, negative = inhibition | Potency
1 | Cn1nc(-c2ccc(Cl)cc2)c2cc(C(=O)NCc3ccco3)sc21 | – | 3.16 µM (active)
2 | COc1cccc(Nc2nnc(SCC(=O)N3CC(C)OC(C)C3)s2)c1 (stereo unspecified) | 21% | –
3 | O=C(NCc1ccco1)c1cc(-c2cccnc2)nc2ccc(Cl)cc12 | 110% | –
4 | CC(Sc1sc(=S)sc1SC(C)C(=O)O)C(=O)O (stereo unspecified) | 0.8% | –
5 | O=C(Nc1nncs1)c1ccccc1NS(=O)(=O)c1cccs1 | -10.1% | –
6 | COCCNC(=O)CN1C(=O)CSc2ncccc21 | -21.6% | –
7 | Cc1ccc(C(=O)OCC(=O)NCc2ccc3c(c2)OCO3)s1 | -2.6% | –
8 | NCC[Se][Se]CCN | 1.6% [at 5.75 µM] | –
9 | COc1cccc(-c2nn(C)c3sc(C(=O)N4CCN(c5ccccc5)CC4)cc23)c1 | 68.5% | –
10 | COc1ccc(CC(=O)Nc2ccc(-c3nnc(-c4ccccc4)o3)cc2)cc1 | 8.9% | –
11 | COc1ccc(C(=O)N/N=C2/C(=O)c3c(C)cc(C)cc3CC2(C)C)cc1 | 18.6% [at 5.75 µM] | –
12 | CS(=O)(=O)N1CCC2(CC1)CN(Cc1cc(C(F)(F)F)cc(C(F)(F)F)c1)C2 | 63% | –
13 | Cc1noc(C)c1S(=O)(=O)N(CC(=O)Nc1ccc2c(c1)OCCO2)c1ccc(C(C)C)cc1 | -4.4% | –
14 | O=C(NCCc1ccccn1)c1ccc(COc2ccccc2)o1 | 31.1% | –
15 | CCOC(=O)NCc1ccc2c(c1)OCO2 | -7.3% | –
16 | CC1=CC(C)(C)N(C(=O)CSc2nccn2C)c2cc(C)ccc21 | 45.9% | –
17 | O=C(NCc1ccc2c(c1)OCO2)C1CCCN(S(=O)(=O)c2cccs2)C1 (stereo unspecified) | – | 3.98 µM [single pt active] (active)
18 | CC1=C2C(=O)OC(c3ccoc3)C2(C)CCC1 (stereo unspecified) | -1.9% | –
19 | COC(=O)c1sc(NC(=O)c2ccc(OC)cc2OC)nc1C | 16.1% | –
20 | CCOc1ccc(Cn2nnc(C(=O)NCc3ccccc3)c2N)cc1 | – | 3.16 µM [single pt active] (active)
21 | Cc1nc(C)c(C(=O)Nc2ccc(C)c(F)c2)o1 | -4% | –
22 | COCc1cc(C)nc(SCC(=O)Nc2cccc(C)c2)c1C#N | -7.6% | –

Row | Structure (SMILES) | activity change, negative = inhibition | Potency
23 | N#CC1=C(N)Oc2cc(O)ccc2C1C1CCCCC1 (stereo unspecified) | -9.2% | –
24 | CCOC(=O)N1CCC(C(N)=O)CC1 | -4.6% | –
25 | COc1cccc(-c2nnc(NC(=O)c3ccc(S(=O)(=O)N(CC(C)C)CC(C)C)cc3)o2)c1 | – | 7.94 µM (active)
26 | Cc1cc(C)c(C#N)c(SCc2ccc3c(c2)OCO3)n1 | -11.5% | –
27 | O=C(COC(=O)c1ccccc1C(=O)c1ccccc1)c1ccco1 | 4.4% | –
28 | c1ccc(CCN2CCN=C2Cc2ccccc2)cc1 | 13.3% [at 5.75 µM] | –
29 | CCOC(=O)Cc1csc(NC(=O)CN(C)S(=O)(=O)c2ccc3c(c2)CCC(=O)N3)n1 | – | 3.98 µM [single pt active] (active)
30 | O=C(NCc1ccco1)c1nc2ncccn2n1 | -4.1% | –
31 | COc1ccc(C(=O)N(Cc2ccc(N(C)C)cc2)C2CCS(=O)(=O)C2)cc1 (stereo unspecified) | 37.7% | –
32 | COc1cccc(NC(=O)C2CCCN2C(=O)OCc2ccccc2)c1 (stereo unspecified) | 9.3% | –
33 | Cc1nc(N2CCN(c3ncccn3)CC2)c2oc3ccccc3c2n1 | 56.3% | –
34 | O=C(Cn1c(=S)nc2ccccn21)N1CCc2ccccc2C1 | 3.2% | –
35 | CCOC(=O)N1CCN(C(=O)c2cc3c(ccc4ccccc43)oc2=O)CC1 | 42.4% | –
36 | O=C1CC2(CCCCC2)Oc2ccc(OCC(=O)N3CCOCC3)cc21 | 54.1% | –
37 | CCOC(=O)c1sc(=S)n2c1[nH]c(=O)c1ccc(C(=O)OC)cc12 | – | 12.6 µM (active)
38 | CS(=O)(=O)N(CC(=O)N1CCN(Cc2ccc3c(c2)OCO3)CC1)c1ccc2c(c1)OCO2 | 68.3% | –
39 | CCOC(=O)N1CCN(C(=O)c2cc3c(-c4ccc(Cl)cc4)nn(C)c3s2)CC1 | – | 2.51 µM [single pt active] (active)
40 | CCOC(=O)C1(C(F)(F)F)N=C(N(C)C)OC(N(C)C)=N1 | -6.4% | –
41 | COc1ccc(-c2nc(CS(=O)CC(=O)NCc3ccccn3)c(C)o2)cc1 (stereo unspecified) | – | 1.26 µM [single pt active] (active)
42 | O=C(CN1C(=O)c2ccccc2S1(=O)=O)N1CCc2ccccc21 | -13.7% | –
43 | CC(C)(Cc1c[nH]c2ccc(Cl)cc12)NCCOc1ccccc1OCC1CC1 | – | 20 µM [single pt active] (active)
44 | COc1ccccc1N1CCN(C(=O)c2cc3c(-c4ccc(Cl)cc4)nn(C)c3s2)CC1 | 2.6% | –

Row | Structure (SMILES) | activity change, negative = inhibition | Potency
45 | CC1(C)C(=O)Nc2ccccc2N1C(=O)COC(=O)Cn1cnc2ccccc2c1=O | 14.3% | –
46 | CCOc1ccc(-n2c(SC(C)C(=O)OC)nc3c(c2=O)SCC3)cc1 (stereo unspecified) | 47.2% | –
47 | O=C(NCc1ccco1)C1CCCN(S(=O)(=O)c2cccc3nonc23)C1 (stereo unspecified) | 0.9% | –
48 | CCOc1ccc(CN(Cc2ccco2)C(c2cccs2)c2nnnn2C(C)(C)C)cc1 (stereo unspecified) | 25.1% | –
49 | CCCS(=O)(=O)N1CCCC(C(=O)NCc2ccco2)C1 (stereo unspecified) | -0.5% | –
50 | CC(C)(C)NC(=O)NC(=O)COC(=O)Cn1c(C(F)(F)F)nc2ccccc21 | 24% | –
51 | Cc1ccc(S(=O)(=O)N2CC(=O)Nc3ccccc32)cc1C | 2.2% | –
52 | COc1ccc(Cl)cc1NC(=O)c1oc(C)nc1C | 22.7% | –
53 | CC1(C)CC(CCC(=O)Nc2ccccc2Cl)C(=O)O1 (stereo unspecified) | -5.9% | –
54 | COc1cccc(N2C(=O)C3CCCN3C2c2ccc(F)cc2)c1 (stereo unspecified) | 26.5% | –
55 | O=c1cc(Cn2nnc(-c3ccc(Cl)cc3)n2)nc2sccn12 | 40% | –
56 | CCc1nnc(NC(=O)CSc2nnc(COc3ccc(C#N)cc3)n2-c2ccccc2)s1 | 49% | –
57 | Cc1ccc(OCC(=O)Nc2ccc(-c3nnc(-c4ccco4)o3)cc2)cc1 | 12.3% | –
58 | CCOc1ccc(S(=O)(=O)n2ccnc2)c2ccccc12 | – | 3.98 µM [single pt active] (active)
59 | c1ccc2c(c1)OCC(CNc1ncnc3nc[nH]c13)O2 (stereo unspecified) | 8.2% | –
60 | Cc1ccc(C2CC(c3cccc(C)c3)n3nc(N)nc3N2)cc1 (stereo unspecified) | – | 3.98 µM [single pt active] (active)
61 | COC(=O)N1CCC[C@@]2(CCN(C(=O)NC(C)C)C2)C1 | 22.8% | –
62 | FC(F)Oc1ccccc1C1CC(c2ccc(Br)s2)Nc2ncnn21 (stereo unspecified) | 66.8% | –
63 | CCCc1nnc(NC(=O)CN2C(=O)c3ccccc3S2(=O)=O)s1 | -10.1% | –
64 | Fc1cccc(/C=N\N=C/c2cccc(F)c2)c1 | 11.7% | –
65 | COc1cccc(NC(=O)Nc2nnc(N3CCCCC3C)s2)c1 (stereo unspecified) | – | 2.51 µM [single pt active] (active)
66 | COc1ccc(Cc2nnc(NC(=O)Cc3cccs3)s2)cc1 | – | 12.6 µM (active)
